Measurements from PubChem BioAssay (NCATS).
Results filed as inconclusive are left out. Entries that show only a call come without a potency. The source made the active and inactive calls. Calls follow the shape of the dose curve; as a rule, active = well fitted cell-killing curve with a large enough effect; inconclusive = small, poorly fitted or top-dose-only effect; inactive = flat fitted curve, though single readings scatter.

How the values were obtained:
[1] = Cell Viability - LYMP2-017 (AID 972); also: nearly all actives have a fitted effect of over 55% in size; also: potency is read from the fitted curve at half-maximal effect
Outline: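 LYMP2-017 human lymphoblastoid cells (2500/well) settled 5 hr at 37 C, then exposed to compound 24 hr at 37 C in complete medium. Viability taken as intracellular ATP by CellTiter-Glo luminescence after 30 min at RT; AC50 from Hill fits.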

[2] = Cell Viability - LYMP2-021 (AID 974);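 also: compound exposure lasts 24 hours at 37 °C; nearly all actives have a fitted effect of over 55% in size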; also: potency is read from the fitted curve at half-maximal effect
Outline: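 Human lymphoblastoid LYMP2-021 cells, 2500/well in complete medium, treated 24 hours at 37 C. Intracellular ATP by CellTiter-Glo luminescence (30 min, RT); AC50 from Hill fits of concentration-response.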

[3] = Cell Viability - LYMP2-023 (AID 975); also: nearly all actives have a fitted effect of over 55% in size; also: potency is read from the fitted curve at half-maximal effect
Outline: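 LYMP2-023 human lymphoblastoid cells, 2500/well, preincubated 5 hr at 37 C, then compound-treated 24 hr at 37 C in complete medium. CellTiter-Glo luminescence (ATP) after 30 min at room temperature; AC50 from Hill-equation fits; tetraoctylammonium bromide positive control.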

[4] = Cell Viability - LYMP2-025 (AID 976); also: series mostly up to about 92 µM
Outline: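 Human lymphoblastoid LYMP2-025 cells, 2500/well, exposed 24 h at 37 C in complete medium in 1536-well qHTS. Viability as cellular ATP by CellTiter-Glo luminescence; AC50 from Hill fits of concentration-response data.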

[5] = Cell Viability - LYMP2-002 (AID 977); also: series mostly up to about 92 µM
Outline: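 Luminescent ATP readout (CellTiter-Glo, 30 min room temperature) after 24 h compound exposure at 37 C of a human lymphoblastoid line, 2500 cells/well. AC50 values derived by standard Hill fitting of qHTS concentration-response data.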

[6] = Cell Viability - LYMP2-006 (AID 978); also: nearly all actives have a fitted effect of over 60% in size; also: potency is read from the fitted curve at half-maximal effect
Outline: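 In this cytotoxicity screen, the human lymphoblastoid line grew in complete medium with test compounds for 24 hr at 37 C. Cellular ATP served as the viability signal.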

[7] = Cell Viability - LYMP2-007 (AID 979);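 also: cells exposed to compound for 24 h before reading; nearly all actives have a fitted effect of over 60% in size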; also: potency is read from the fitted curve at half-maximal effect
Outline: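 Human lymphoblastoid LYMP2-007 cells (2500/well) preincubated 5 h at 37 C, then treated 24 h at 37 C in complete medium. Viability by CellTiter-Glo ATP luminescence after 30 min at room temperature; AC50 from Hill fits.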

[8] = Cell Viability - LYMP2-008 (AID 980); also: nearly all actives have a fitted effect of over 60% in size; also: potency is read from the fitted curve at half-maximal effect
Outline: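 LYMP2-008 lymphoblastoid cells (2500/well) plated 5 h, then treated 24 h at 37 C in complete medium. Viability read as intracellular ATP by CellTiter-Glo luminescence after 30 min at room temperature; AC50 from Hill fits.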

[9] = Cell Viability - LYMP2-010 (AID 981); also: nearly all actives have a fitted effect of over 55% in size; also: potency is read from the fitted curve at half-maximal effect
Outline: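 Human lymphoblastoid LYMP2-010 cells (2500/well) treated 24 h at 37 C in complete medium; viability read as intracellular ATP by CellTiter-Glo luminescence. AC50 from Hill fits of concentration-response data; tetraoctylammonium bromide positive control.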

[10] = Cell Viability - LYMP2-012 (AID 982); also: potency is read from the fitted curve at half-maximal effect
[11] = Cell Viability - LYMP2-014 (AID 983); also: nearly all actives have a fitted effect of over 50% in size; also: potency is read from the fitted curve at half-maximal effect
Outline: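 LYMP2-014 human lymphoblastoid cells, 2500/well, treated 24 h at 37 C in complete medium; viability by CellTiter-Glo ATP luminescence after 30 min at room temperature. AC50 from Hill fits of qHTS concentration-response; tetraoctylammonium bromide positive control.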

[12] = Cell Viability - LYMP2-016 (AID 984); also: nearly all actives have a fitted effect of over 55% in size; also: potency is read from the fitted curve at half-maximal effect
Outline: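 Concentration-dependent ATP depletion measured in LYMP2-016 lymphoblastoid cells, 24 h, 37 C; luciferase-based luminescent detection; Hill-equation AC50.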

[13] = Cell Viability - LYMP2-018 (AID 985);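 also: compound exposure lasted 24 hr at 37 °C; nearly all actives have a fitted effect of over 50% in size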; also: potency is read from the fitted curve at half-maximal effect
Outline: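 Human lymphoblastoid LYMP2-018 cells, 2500/well, settled 5 hr at 37 C then exposed to compound 24 hr at 37 C; intracellular ATP measured by CellTiter-Glo luminescence. AC50 from Hill-equation concentration-response fits.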

[14] = Cell Viability - LYMP2-020 (AID 986); also: nearly all actives have a fitted effect of over 55% in size; also: potency is read from the fitted curve at half-maximal effect
Outline: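 Human lymphoblastoid LYMP2-020 cells (2500/well) preincubated 5 h at 37 C, then treated 24 h at 37 C. Viability measured as intracellular ATP by CellTiter-Glo luminescence after 30 min at room temperature; AC50 from Hill fits.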

[15] = Cell Viability - LYMP2-022 (AID 987); also: nearly all actives have a fitted effect of over 55% in size; also: potency is read from the fitted curve at half-maximal effect
Outline: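 LYMP2-022 lymphoblastoid cells (2500/well, complete medium) were treated with compounds for 24 hours at 37 C; intracellular ATP was then read by CellTiter-Glo luminescence after 30 min at room temperature. AC50 values were derived from Hill-equation fits.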

[16] = Cell Viability - LYMP2-024 (AID 988); also: nearly all actives have a fitted effect of over 60% in size; also: potency is read from the fitted curve at half-maximal effect
Outline: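 Human lymphoblastoid LYMP2-024 cells (2500/well) rested 5 hr, then treated with compound for 24 hr at 37 C in complete medium. Viability was measured as intracellular ATP by CellTiter-Glo luminescence. AC50 values came from Hill-equation fits.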

[17] = Cell Viability - LYMP2-026 (AID 989); also: nearly all actives have a fitted effect of over 50% in size
Outline: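 Human lymphoblastoid LYMP2-026 cells, 2500/well, exposed to compound 24 h at 37 C in complete medium. Viability as intracellular ATP by CellTiter-Glo luminescence; AC50 from Hill fits of qHTS concentration-response.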

[18] = Cell Viability - LYMP1-002 - Assay at 24 hr (AID 993); also: potency is read from the fitted curve at half-maximal effect
Outline: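 Human lymphoblastoid LYMP1-002 cells (2500/well) treated 24 h at 37 °C; viability as intracellular ATP by CellTiter-Glo luminescence. Tetraoctylammonium bromide as positive control; AC50 from Hill-equation fits of qHTS concentration-response.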

[19] = Cell Viability - LYMP1-002 - Assay at 40 hr (AID 994); also: nearly all actives have a fitted effect of over 60% in size; also: potency is read from the fitted curve at half-maximal effect
Outline: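 LYMP1-002 human lymphoblastoid cells (2500/well, complete medium) were treated with compounds for 40 hr at 37 C. Intracellular ATP was measured by CellTiter-Glo luminescence, and AC50 values came from Hill-equation fits of concentration-response data; tetraoctylammonium bromide was the positive control.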

Structure (SMILES) | Potency [1] | Potency [2] | Potency [3] | outcome [4] | outcome [5] | Potency [6] | Potency [7] | Potency [8] | Potency [9] | Potency [10] | Potency [11] | Potency [12] | Potency [13] | Potency [14] | Potency [15] | Potency [16] | outcome [17] | Potency [18] | Potency [19]
c1ccc2ccccc2c1 | inactive | inactive | inactive | inactive | inactive | inactive | inactive | inactive | inactive | inactive | inactive | inactive | inactive | inactive | inactive | inactive | inactive | inactive | inactive
C=C1C(CCl)(CCl)C2(Cl)C(Cl)C(Cl)C1(Cl)C2(Cl)Cl (centres undefined) | 50.1 µM (active) | 50.1 µM (active) | 50.1 µM (active) | – | – | 50.1 µM (active) | 39.8 µM (active) | 31.6 µM (active) | 39.8 µM (active) | 39.8 µM (active) | 50.1 µM (active) | 50.1 µM (active) | 50.1 µM (active) | 50.1 µM (active) | 39.8 µM (active) | 39.8 µM (active) | – | 50.1 µM (active) | –
C[C@H]1O[C@@H](O[C@H]2[C@@H](O)C[C@H](O[C@H]3[C@@H](O)C[C@H](O[C@H]4CC[C@@]5(C)[C@H](CC[C@@H]6[C@@H]5C[C@@H](O)[C@]5(C)[C@@H](C7=CC(=O)OC7)CC[C@]65O)C4)O[C@@H]3C)O[C@@H]2C)C[C@H](O)[C@@H]1O | 0.251 µM (active) | – | – | – | – | – | – | – | 0.251 µM (active) | – | – | – | 0.158 µM (active) | – | 0.251 µM (active) | 0.158 µM (active) | – | 0.158 µM (active) | 0.158 µM (active)
Cc1ccc(S(=O)(=O)O)cc1C | inactive | inactive | inactive | inactive | inactive | inactive | inactive | inactive | inactive | inactive | inactive | inactive | inactive | inactive | inactive | inactive | inactive | inactive | inactive
CC[C@H]1OC(=O)[C@H](C)[C@@H](O[C@H]2C[C@@](C)(OC)[C@@H](O)[C@H](C)O2)[C@H](C)[C@@H](O[C@@H]2O[C@H](C)C[C@H](N(C)C)[C@H]2O)[C@](C)(O)C[C@@H](C)CN(C)[C@H](C)[C@@H](O)[C@]1(C)O | inactive | inactive | inactive | inactive | inactive | inactive | inactive | inactive | inactive | inactive | inactive | inactive | inactive | inactive | inactive | inactive | inactive | inactive | inactive
NC(N)=O | inactive | inactive | inactive | inactive | inactive | inactive | inactive | inactive | inactive | inactive | inactive | inactive | inactive | inactive | inactive | inactive | inactive | inactive | inactive
[O-][N+](=Nc1ccccc1)c1ccccc1 | inactive | inactive | inactive | inactive | inactive | inactive | inactive | inactive | inactive | inactive | inactive | inactive | inactive | inactive | inactive | inactive | inactive | inactive | inactive
CC/C=C\C/C=C\C/C=C\CCCCCCCC(=O)O | 50.1 µM (active) | 50.1 µM (active) | – | – | inactive | – | 39.8 µM (active) | – | 39.8 µM (active) | – | – | – | – | – | 50.1 µM (active) | 39.8 µM (active) | – | inactive | inactive
CO | inactive | inactive | inactive | inactive | inactive | inactive | inactive | inactive | inactive | inactive | inactive | inactive | inactive | inactive | inactive | inactive | inactive | inactive | inactive
CCCCO | inactive | inactive | inactive | inactive | inactive | inactive | inactive | inactive | inactive | inactive | inactive | inactive | inactive | inactive | inactive | inactive | inactive | inactive | inactive
